# Source: PubChem BioAssay (EPA / NIEHS)
# Results filed as inconclusive are left out. Calls of active or inactive are those of the source. How the source made its calls, unless noted: active means hit-call score of the fitted dose curve at least 0.9, where 1 is the maximum; inactive means score below 0.9.
# Key:
# [1] = ATG_PBREM_CIS: Attagene CIS-FACTORIAL HepG2 Assay for human Phenobarbital-responsive Enhancer Module (PBREM) (AID 2282955); conditions: HepG2 PBREM cis-reporter, Attagene multiplexed transcription; actives raise or lower the signal
# Summary of the method: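 Reporter mRNA read by RT-PCR, 6-FAM primer extension, HpaI digestion and capillary electrophoresis. Transfected HepG2 cells, 24 h compound exposure. Gain or loss of signal fitted bidirectionally relative to DMSO baseline.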
# [2] = target: Paired box protein Pax-6 (Homo sapiens) (UniProt P26367); assay: ATG_Pax6_CIS: Attagene CIS-FACTORIAL HepG2 Assay for human Paired Box 6 (PAX6) (AID 2282956); conditions: HepG2 CIS-FACTORIAL PAX6 reporter transcription, RNA readout; actives raise or lower the signal
# Paired box protein Pax-6 (Homo sapiens), sequence (P26367 whole entry, looked up): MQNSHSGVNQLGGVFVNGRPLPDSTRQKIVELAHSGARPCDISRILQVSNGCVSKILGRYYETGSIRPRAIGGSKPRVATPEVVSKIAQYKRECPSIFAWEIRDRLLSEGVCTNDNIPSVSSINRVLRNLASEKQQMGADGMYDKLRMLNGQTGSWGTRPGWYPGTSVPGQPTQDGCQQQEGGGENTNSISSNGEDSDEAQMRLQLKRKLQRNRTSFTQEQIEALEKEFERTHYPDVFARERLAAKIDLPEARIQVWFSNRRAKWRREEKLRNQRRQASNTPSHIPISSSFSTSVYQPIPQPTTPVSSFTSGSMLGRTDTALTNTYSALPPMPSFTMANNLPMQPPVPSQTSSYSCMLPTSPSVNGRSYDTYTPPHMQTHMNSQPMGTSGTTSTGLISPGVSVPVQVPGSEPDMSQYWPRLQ
# Summary of the method: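 DMSO-referenced bidirectional fits of reporter mRNA fluorescence; HepG2 with transient cis-promoter MRTUs, 24 h post-dose, RT-PCR plus capillary electrophoresis detection.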
# [3] = ATG_PXRE_CIS: Attagene CIS-FACTORIAL HepG2 Assay for human Pregnane X Receptor Element (PXRE) (AID 2282957); conditions: HepG2 Attagene CIS-FACTORIAL PXRE reporter, mRNA; actives raise or lower the signal
# Summary of the method: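 Fluorescent capillary electrophoresis of amplified reporter cDNA gave the signal, collected 24 h after dosing HepG2 cells that held transfected cis-element reporter constructs.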
# [4] = ATG_PPRE_CIS: Attagene CIS-FACTORIAL HepG2 Assay for human Peroxisome Proliferator-activated Response Element (PPRE) (AID 2282958); conditions: HepG2 PPRE cis-element reporter, Attagene transcription factor profiling; actives raise or lower the signal
# Summary of the method: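 Read-out: fluorescent reporter mRNA fragments resolved by capillary electrophoresis after RT-PCR. HepG2 cells carried transiently transfected PPRE-driven cis reporter constructs and were dosed for 24 h; gain or loss of signal fitted relative to DMSO.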
# [5] = ATG_Sox_CIS: Attagene CIS-FACTORIAL HepG2 Assay for human SRY-box transcription factor (SOX) (AID 2282960); conditions: HepG2 Attagene cis-factorial SOX reporter, mRNA; actives raise or lower the signal
# Summary of the method: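 Read-out: fluorescent RT-PCR products of SOX1-linked reporter transcripts resolved by capillary electrophoresis, fitted bidirectionally against DMSO. Transiently transfected HepG2 cells, 24 h after chemical exposure, endogenous transcription factor activity.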
# [6] = target: Transcription factor Sp1 (Homo sapiens) (UniProt P08047); assay: ATG_Sp1_CIS: Attagene CIS-FACTORIAL HepG2 Assay for human Specificity Protein 1 (Sp1) (AID 2282961); conditions: HepG2 Sp1 cis-reporter transcription, actives raise or lower the signal
# Transcription factor Sp1 (Homo sapiens), sequence (P08047 whole entry, looked up): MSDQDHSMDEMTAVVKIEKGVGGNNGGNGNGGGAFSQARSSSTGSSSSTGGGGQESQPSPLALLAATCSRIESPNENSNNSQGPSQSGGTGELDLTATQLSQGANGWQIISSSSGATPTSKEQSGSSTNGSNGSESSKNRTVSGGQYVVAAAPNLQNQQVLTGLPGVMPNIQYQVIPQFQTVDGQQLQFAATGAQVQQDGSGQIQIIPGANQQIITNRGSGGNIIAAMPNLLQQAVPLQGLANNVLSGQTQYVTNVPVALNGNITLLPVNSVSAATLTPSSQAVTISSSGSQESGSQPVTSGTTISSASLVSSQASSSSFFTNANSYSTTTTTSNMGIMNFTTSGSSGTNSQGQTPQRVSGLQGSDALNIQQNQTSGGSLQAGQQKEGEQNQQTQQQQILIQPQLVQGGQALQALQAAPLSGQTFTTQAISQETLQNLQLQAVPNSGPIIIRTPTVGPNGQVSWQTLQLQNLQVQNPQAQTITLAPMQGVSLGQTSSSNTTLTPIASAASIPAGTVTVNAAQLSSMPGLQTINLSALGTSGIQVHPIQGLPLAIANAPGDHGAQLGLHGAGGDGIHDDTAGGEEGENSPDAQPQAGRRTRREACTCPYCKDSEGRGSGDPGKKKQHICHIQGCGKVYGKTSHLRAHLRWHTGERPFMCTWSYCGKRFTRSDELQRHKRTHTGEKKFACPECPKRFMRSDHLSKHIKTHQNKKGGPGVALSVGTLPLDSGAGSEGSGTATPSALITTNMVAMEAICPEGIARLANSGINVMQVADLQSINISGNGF
# Summary of the method: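 Read-out: fluorescence of 6-FAM-labeled, HpaI-digested RT-PCR products separated by capillary electrophoresis. HepG2 cells carried transfected cis-element reporter units and were exposed to chemicals for 24 h; gain or loss of signal fitted relative to DMSO.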
# [7] = ATG_SREBP_CIS: Attagene CIS-FACTORIAL HepG2 Assay for human Sterol Regulatory Element Binding (SREBP) (AID 2282962); conditions: HepG2 Attagene cis-factorial SREBP reporter, mRNA; actives raise or lower the signal
# Summary of the method: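 In this cis-format assay, HepG2 liver cells express reporters controlled by promoter elements responsive to native transcription factors. Exposure lasts 24 h; reporter mRNA fluorescence from capillary electrophoresis gives the signal, fitted bidirectionally against DMSO.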
# [8] = target: Signal transducer and activator of transcription 3 (Homo sapiens) (UniProt P40763); assay: ATG_STAT3_CIS: Attagene CIS-FACTORIAL HepG2 Assay for human Signal Transducer and Activator of Transcription 3 (STAT3) (AID 2282963); conditions: HepG2, Attagene cis-factorial STAT3 reporter transcription; actives raise or lower the signal
# Signal transducer and activator of transcription 3 (Homo sapiens), sequence (P40763 whole entry, looked up): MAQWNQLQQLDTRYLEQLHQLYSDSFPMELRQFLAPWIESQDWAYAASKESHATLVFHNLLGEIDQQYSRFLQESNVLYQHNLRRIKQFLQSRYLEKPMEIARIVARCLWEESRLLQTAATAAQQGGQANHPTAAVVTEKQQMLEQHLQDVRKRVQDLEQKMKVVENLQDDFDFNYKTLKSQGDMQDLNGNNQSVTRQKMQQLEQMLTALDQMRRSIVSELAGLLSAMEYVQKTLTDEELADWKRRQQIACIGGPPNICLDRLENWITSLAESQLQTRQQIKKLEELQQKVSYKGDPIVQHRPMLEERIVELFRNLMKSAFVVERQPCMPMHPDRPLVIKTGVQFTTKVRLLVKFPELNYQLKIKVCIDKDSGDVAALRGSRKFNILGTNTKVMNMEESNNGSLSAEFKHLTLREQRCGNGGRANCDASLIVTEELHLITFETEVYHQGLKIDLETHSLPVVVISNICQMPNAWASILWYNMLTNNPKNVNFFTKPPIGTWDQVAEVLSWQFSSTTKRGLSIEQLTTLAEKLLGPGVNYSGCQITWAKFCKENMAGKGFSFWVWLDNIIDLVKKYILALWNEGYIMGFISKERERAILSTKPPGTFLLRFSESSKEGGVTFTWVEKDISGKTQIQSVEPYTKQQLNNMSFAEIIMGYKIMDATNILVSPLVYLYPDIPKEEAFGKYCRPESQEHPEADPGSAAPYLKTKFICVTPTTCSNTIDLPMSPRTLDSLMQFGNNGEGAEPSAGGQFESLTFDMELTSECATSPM
# Summary of the method: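 Cis-factorial format: endogenous transcription factors in HepG2 drive transfected reporter units. After 24 h treatment, reporter RNA was reverse-transcribed, amplified, FAM-labelled and HpaI-digested before CE analysis; activity scored in both directions against DMSO.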
# [9] = ATG_TA_CIS: Attagene CIS-FACTORIAL HepG2 Assay for human TA Basal Promoter (AID 2282964); conditions: HepG2 Attagene CIS-factorial TA basal promoter reporter; actives raise or lower the signal
# Summary of the method: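 Background-control readout: TA basal promoter reporter mRNA, fitted in both directions relative to DMSO. Measured by RT-PCR and capillary electrophoresis 24 hours after treating HepG2 human liver cells transiently carrying multiplexed cis-regulated reporter constructs.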
# [10] = ATG_TCF_b_cat_CIS: Attagene CIS-FACTORIAL HepG2 Assay for human T-Cell-Factor with beta-catenin (TCF/b-cat) (AID 2282965); conditions: HepG2 TCF/beta-catenin cis-reporter transcription, actives raise or lower the signal
# Summary of the method: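 Measured: reporter mRNA in HepG2 transiently transfected with cis-promoter reporter units, 24 h after chemical addition. Fitting was bidirectional, DMSO as negative control.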
# [11] = ATG_TAL_CIS: Attagene CIS-FACTORIAL HepG2 Assay for human TAL Basal Promoter (AID 2282966); conditions: HepG2 Attagene cis-factorial TAL promoter reporter; actives raise or lower the signal;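 further: background control endpoint measuring basal TAL promoter reporter mRNA not a specific factor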
# Summary of the method: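 Transiently transfected HepG2 (cis-regulated reporter units), 24 h treatment, mRNA read by fluorescent CE after RT-PCR; bidirectional fit, DMSO baseline.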
# [12] = ATG_TGFb_CIS: Attagene CIS-FACTORIAL HepG2 Assay for human Transforming Growth Factor (TGF) (AID 2282967); conditions: HepG2 Attagene CIS TGFb reporter, mRNA transcription; actives raise or lower the signal
# Summary of the method: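 Endogenous TGFB1-linked transcription factor activity read as reporter mRNA via RT-PCR and capillary electrophoresis, 24 h after dosing transiently transfected HepG2 cells. Gain or loss of signal fitted relative to DMSO.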
# [13] = target: Nuclear receptor subfamily 1 group I member 3 (Homo sapiens) (UniProt Q14994); assay: ATG_CAR_TRANS: Attagene TRANS-FACTORIAL HepG2 Assay for human Constitutive Androstane Receptor (CAR) (AID 2282969; active means hit-call score of the fitted dose curve at least 0.9, where 1 is the maximum;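 further: activators raise reporter mRNA above DMSO so AC50 marks induction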); conditions: HepG2 Attagene TRANS-FACTORIAL CAR reporter
# Nuclear receptor subfamily 1 group I member 3 (Homo sapiens), sequence (Q14994 whole entry, looked up, the tested form may be a part): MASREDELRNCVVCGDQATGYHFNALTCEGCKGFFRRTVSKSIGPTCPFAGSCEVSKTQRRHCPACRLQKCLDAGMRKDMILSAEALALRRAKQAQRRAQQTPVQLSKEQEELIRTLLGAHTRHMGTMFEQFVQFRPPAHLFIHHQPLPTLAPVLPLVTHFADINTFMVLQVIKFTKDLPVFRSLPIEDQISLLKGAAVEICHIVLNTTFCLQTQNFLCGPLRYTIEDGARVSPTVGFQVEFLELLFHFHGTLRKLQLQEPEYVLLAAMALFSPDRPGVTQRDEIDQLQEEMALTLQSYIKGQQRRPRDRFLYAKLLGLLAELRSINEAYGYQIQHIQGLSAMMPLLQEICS
# Summary of the method: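 Signal is reporter mRNA induction relative to DMSO, measured 24 h after dosing by RT-PCR with fluorescent primer extension and capillary electrophoresis. Human HepG2 liver cells carried transiently transfected chimeric NR-Gal4/GAL4-UAS reporter constructs.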
# [14] = target: X-box-binding protein 1 (Homo sapiens) (UniProt P17861); assay: ATG_Xbp1_CIS: Attagene CIS-FACTORIAL HepG2 Assay for human X-box Binding Protein 1 (XBP1) (AID 2282972); conditions: HepG2 XBP1 cis-element reporter, Attagene multiplex; actives raise or lower the signal
# X-box-binding protein 1 (Homo sapiens), sequence (P17861 whole entry, looked up): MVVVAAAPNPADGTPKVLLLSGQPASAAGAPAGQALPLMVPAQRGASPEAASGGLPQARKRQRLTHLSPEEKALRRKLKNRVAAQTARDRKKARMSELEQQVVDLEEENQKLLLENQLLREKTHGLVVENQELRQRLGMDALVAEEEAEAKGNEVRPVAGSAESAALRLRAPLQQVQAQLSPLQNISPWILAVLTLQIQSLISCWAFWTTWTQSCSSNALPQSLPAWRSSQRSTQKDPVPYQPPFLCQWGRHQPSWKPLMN
# Summary of the method: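 Changes in reporter transcript abundance, read by RT-PCR and capillary electrophoresis, reflect endogenous transcription factor activity. Transfected HepG2 cells received compound for 24 hours; DMSO defined baseline for bidirectional analysis.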
# [15] = ATG_RORE_CIS: Attagene CIS-FACTORIAL HepG2 Assay for human RAR-related Orphan Receptor Element (RORE) (AID 2282959); conditions: HepG2 Attagene cis-factorial RORE reporter, mRNA; actives raise or lower the signal
# Summary of the method: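 Readout: fluorescent reporter mRNA by RT-PCR plus capillary electrophoresis, 24 h after dosing transfected HepG2 cells. Endogenous transcription factor activity on a cis promoter element is measured. Gain or loss of signal fitted against DMSO.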
# [16] = target: Estrogen receptor (Homo sapiens) (UniProt P03372); assay: ATG_ERa_TRANS: Attagene TRANS-FACTORIAL HepG2 Assay for human Estrogen Receptor alpha (ERa) (AID 2282970; active means hit-call score of the fitted dose curve at least 0.9, where 1 is the maximum); conditions: HepG2 Attagene TRANS ERa GAL4 reporter, mRNA
# Estrogen receptor (Homo sapiens), sequence (P03372 whole entry, looked up, the tested form may be a part): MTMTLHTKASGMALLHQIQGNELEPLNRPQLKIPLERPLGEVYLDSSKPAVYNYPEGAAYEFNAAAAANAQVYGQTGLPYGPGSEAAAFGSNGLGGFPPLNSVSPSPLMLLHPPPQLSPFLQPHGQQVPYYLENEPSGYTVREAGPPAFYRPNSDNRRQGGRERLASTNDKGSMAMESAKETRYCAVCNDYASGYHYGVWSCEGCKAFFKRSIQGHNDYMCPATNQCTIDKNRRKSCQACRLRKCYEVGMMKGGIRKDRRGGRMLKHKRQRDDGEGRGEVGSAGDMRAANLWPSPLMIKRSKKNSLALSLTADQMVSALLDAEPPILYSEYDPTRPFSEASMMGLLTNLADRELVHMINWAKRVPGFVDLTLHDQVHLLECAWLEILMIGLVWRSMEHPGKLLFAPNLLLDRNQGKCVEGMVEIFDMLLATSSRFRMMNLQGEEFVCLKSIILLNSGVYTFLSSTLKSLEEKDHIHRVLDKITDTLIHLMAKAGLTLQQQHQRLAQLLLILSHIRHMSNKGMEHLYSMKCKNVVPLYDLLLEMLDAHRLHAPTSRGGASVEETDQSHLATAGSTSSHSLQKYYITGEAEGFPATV
# Summary of the method: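 One of 30 multiplexed endpoints from a HepG2 TRANS system, this one reports ERa-Gal4-driven reporter mRNA. Transcripts were quantified 24 hours post-dosing by fluorescent RT-PCR and capillary electrophoresis, with activity scored as induction over DMSO.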
# [17] = target: Androgen receptor (Homo sapiens) (UniProt P10275); assay: ATG_AR_TRANS: Attagene TRANS-FACTORIAL HepG2 Assay for human Androgen Receptor (AR) (AID 2282973; active means hit-call score of the fitted dose curve at least 0.9, where 1 is the maximum); conditions: HepG2 Attagene TRANS-FACTORIAL AR reporter transcription
# Androgen receptor (Homo sapiens), sequence (P10275 whole entry, looked up, the tested form may be a part): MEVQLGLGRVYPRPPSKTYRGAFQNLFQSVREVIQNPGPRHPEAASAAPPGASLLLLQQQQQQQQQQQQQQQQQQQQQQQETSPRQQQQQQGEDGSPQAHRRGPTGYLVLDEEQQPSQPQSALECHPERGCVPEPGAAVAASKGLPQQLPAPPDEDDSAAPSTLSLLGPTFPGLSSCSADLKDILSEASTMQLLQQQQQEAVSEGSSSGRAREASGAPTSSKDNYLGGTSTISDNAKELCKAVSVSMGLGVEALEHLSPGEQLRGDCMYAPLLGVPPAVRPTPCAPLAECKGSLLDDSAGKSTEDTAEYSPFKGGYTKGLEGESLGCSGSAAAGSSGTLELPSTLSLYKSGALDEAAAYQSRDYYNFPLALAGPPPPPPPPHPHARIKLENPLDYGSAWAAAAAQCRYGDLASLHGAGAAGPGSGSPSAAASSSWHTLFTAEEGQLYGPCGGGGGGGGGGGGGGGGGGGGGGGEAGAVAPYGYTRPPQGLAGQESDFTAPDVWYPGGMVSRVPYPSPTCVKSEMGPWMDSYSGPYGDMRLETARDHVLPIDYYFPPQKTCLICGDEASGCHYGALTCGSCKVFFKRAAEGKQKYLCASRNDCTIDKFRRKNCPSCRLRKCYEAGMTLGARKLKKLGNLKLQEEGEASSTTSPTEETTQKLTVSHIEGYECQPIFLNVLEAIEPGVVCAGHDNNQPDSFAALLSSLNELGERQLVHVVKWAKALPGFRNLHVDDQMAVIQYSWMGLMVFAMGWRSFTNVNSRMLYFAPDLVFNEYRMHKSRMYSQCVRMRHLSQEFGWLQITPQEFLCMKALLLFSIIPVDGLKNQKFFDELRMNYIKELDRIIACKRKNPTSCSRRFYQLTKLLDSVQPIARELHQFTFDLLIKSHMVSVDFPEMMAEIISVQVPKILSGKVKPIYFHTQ
# Summary of the method: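 HepG2 cells transiently transfected with multiplexed GAL4-UAS reporter units and chimeric NR-Gal4 fusion; 24 h compound exposure. Reporter mRNA measured by RT-PCR, 6-FAM labelling, HpaI digestion and capillary electrophoresis; gain-of-signal fitted relative to DMSO baseline.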
# [18] = ATG_M_19_TRANS: Attagene TRANS-FACTORIAL HepG2 Assay for M19 Transcription Factor (Internal Marker) (AID 2282974; active means hit-call score of the fitted dose curve at least 0.9, where 1 is the maximum); conditions: HepG2 Attagene TRANS-FACTORIAL M19 internal marker reporter
# Summary of the method: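 24 h chemical exposure of transiently transfected HepG2 (MRTU library). RNA → oligo(dT) RT → PCR → 6-FAM labelling → HpaI cut → CE fluorescence. Positive-direction fit vs DMSO baseline; background internal-marker readout.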
# [19] = ATG_VDRE_CIS: Attagene CIS-FACTORIAL HepG2 Assay for human Vitamin D Receptor Element (VDRE) (AID 2282968); conditions: HepG2 VDRE cis-reporter transcription, actives raise or lower the signal
# Summary of the method: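 Measures endogenous factor activity through cis-element-driven reporter transcripts in transiently transfected HepG2. Cells are treated 24 h; reporter mRNA is quantified by RT-PCR and capillary electrophoresis; fitting is bidirectional.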
# [20] = target: Steroid hormone receptor ERR1 (Homo sapiens) (UniProt P11474); assay: ATG_ERRa_TRANS: Attagene TRANS-FACTORIAL HepG2 Assay for human Estrogen-Related Receptor alpha (ERRa) (AID 2282971; active means hit-call score of the fitted dose curve at least 0.9, where 1 is the maximum); conditions: HepG2 Attagene TRANS reporter, ERRa transactivation
# Steroid hormone receptor ERR1 (Homo sapiens), sequence (P11474 whole entry, looked up, the tested form may be a part): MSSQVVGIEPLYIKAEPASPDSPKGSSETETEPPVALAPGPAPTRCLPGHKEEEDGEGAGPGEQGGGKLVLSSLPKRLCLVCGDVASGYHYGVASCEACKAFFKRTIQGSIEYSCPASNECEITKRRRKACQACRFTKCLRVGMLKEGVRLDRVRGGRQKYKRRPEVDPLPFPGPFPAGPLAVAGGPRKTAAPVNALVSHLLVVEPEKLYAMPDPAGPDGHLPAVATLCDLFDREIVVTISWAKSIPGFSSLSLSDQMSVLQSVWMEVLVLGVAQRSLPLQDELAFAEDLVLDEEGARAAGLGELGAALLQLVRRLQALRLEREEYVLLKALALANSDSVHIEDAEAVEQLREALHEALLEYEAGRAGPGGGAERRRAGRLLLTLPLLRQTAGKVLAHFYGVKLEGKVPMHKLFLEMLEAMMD
# Summary of the method: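 HepG2 cells transiently transfected with multiplexed GAL4-UAS reporter units reading chimeric ERRa-Gal4 activity; 24 h compound exposure. Reporter mRNA measured by RT-PCR, 6-FAM labelling, HpaI digest and capillary electrophoresis; gain of signal fitted versus DMSO baseline.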
smiles,measurement,setting,value
COC(=O)c1ccccc1S(=O)(=O)NC(=O)N(C)c1nc(C)nc(OC)n1,outcome,[1],inactive
same,outcome,[2],inactive
same,AC50,[3],64.7 µM (active)
same,outcome,[4],inactive
same,outcome,[5],inactive
same,outcome,[6],inactive
same,outcome,[7],inactive
same,outcome,[8],inactive
same,outcome,[9],inactive
same,outcome,[10],inactive
same,outcome,[11],inactive
same,outcome,[12],inactive
same,outcome,[13],inactive
same,outcome,[14],inactive
Cc1[nH]c(=O)n(C(C)(C)C)c(=O)c1Cl,AC50,[1],80.8 µM (active)
same,outcome,[2],inactive
same,outcome,[3],inactive
same,outcome,[15],inactive
same,outcome,[5],inactive
same,AC50,[6],50 µM (active)
same,outcome,[7],inactive
same,outcome,[8],inactive
same,outcome,[9],inactive
same,outcome,[10],inactive
same,outcome,[11],inactive
same,AC50,[12],28.7 µM (active)
same,outcome,[13],inactive
same,outcome,[16],inactive
same,AC50,[14],27.4 µM (active)
same,outcome,[17],inactive
same,outcome,[18],inactive
CC[C@H](C)[C@H]1O[C@]2(C=C[C@@H]1C)C[C@@H]1C[C@@H](C/C=C(\C)[C@@H](O[C@H]3C[C@H](OC)[C@@H](O[C@H]4C[C@H](OC)[C@@H](O)[C@H](C)O4)[C@H](C)O3)[C@@H](C)/C=C/C=C3\CO[C@@H]4[C@H](O)C(C)=C[C@@H](C(=O)O1)[C@]34O)O2 (tested in a mixture with another compound),outcome,[1],inactive
same,outcome,[2],inactive
same,AC50,[3],1.75 µM (active)
same,outcome,[5],inactive
same,outcome,[6],inactive
same,outcome,[7],inactive
same,outcome,[8],inactive
same,outcome,[9],inactive
same,outcome,[10],inactive
same,outcome,[11],inactive
same,outcome,[12],inactive
same,outcome,[19],inactive
same,outcome,[16],inactive
same,outcome,[20],inactive
same,outcome,[14],inactive
same,outcome,[18],inactive
CCC(C)Nc1c([N+](=O)[O-])cc(C(C)(C)C)cc1[N+](=O)[O-] (stereo unspecified),outcome,[2],inactive
same,AC50,[3],3.43 µM (active)
same,outcome,[4],inactive
same,AC50,[15],24.1 µM (active)
same,outcome,[5],inactive
same,outcome,[6],inactive
same,outcome,[7],inactive
same,outcome,[8],inactive
same,outcome,[9],inactive
same,outcome,[10],inactive
same,outcome,[11],inactive
same,outcome,[12],inactive
same,AC50,[19],19.2 µM (active)
same,AC50,[16],12.4 µM (active)
same,outcome,[14],inactive
same,outcome,[18],inactive
CC(C)OC(=O)Nc1cccc(Cl)c1,outcome,[2],inactive
same,AC50,[3],15.5 µM (active)
same,AC50,[4],47.1 µM (active)
same,outcome,[15],inactive
same,outcome,[5],inactive
same,outcome,[6],inactive
same,outcome,[7],inactive
same,outcome,[8],inactive
same,outcome,[9],inactive
same,outcome,[10],inactive
same,outcome,[11],inactive
same,outcome,[12],inactive
same,AC50,[19],50 µM (active)
same,outcome,[16],inactive
same,outcome,[20],inactive
same,outcome,[14],inactive
CCc1ccc(C(=O)NN(C(=O)c2cc(C)cc(C)c2)C(C)(C)C)cc1,outcome,[1],inactive
same,outcome,[2],inactive
same,AC50,[3],1.28 µM (active)
same,outcome,[4],inactive
same,outcome,[15],inactive
same,outcome,[5],inactive
same,outcome,[6],inactive
same,outcome,[7],inactive
same,outcome,[8],inactive
same,outcome,[9],inactive
same,outcome,[10],inactive
same,outcome,[11],inactive
same,outcome,[12],inactive
same,AC50,[19],9.51 µM (active)
same,outcome,[16],inactive
same,outcome,[20],inactive
same,outcome,[14],inactive
O=C(NC(=O)c1c(F)cccc1F)Nc1ccc(OC(F)(F)C(F)OC(F)(F)F)c(Cl)c1 (stereo unspecified),outcome,[2],inactive
same,outcome,[3],inactive
same,AC50,[4],20.9 µM (active)
same,outcome,[15],inactive
same,outcome,[5],inactive
same,outcome,[6],inactive
same,outcome,[7],inactive
same,outcome,[8],inactive
same,outcome,[9],inactive
same,outcome,[10],inactive
same,outcome,[11],inactive
same,outcome,[12],inactive
same,outcome,[19],inactive
same,outcome,[16],inactive
same,outcome,[14],inactive
